PubChem BioAssay (NCI)
About 79,000 compounds went through this panel and 15% of them were active in at least one assay; those are over-represented in the sample as a whole. Calls of active or inactive are those of the source. No stated cut-off is given here; in the data, active means growth inhibition above about 70%; inactive means the rest.

Legend:
[1] = NCI Yeast Anticancer Drug Screen. Data for the rad50 strain (AID 155);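 further: 0% = growth of vehicle-only cultures of the same strain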; details: S. cerevisiae rad50 strain growth inhibition; at 50.0 µM; hits give high values
Procedure, shortened: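 Genetically altered yeast (DNA repair pathway); compound treatment; growth inhibition vs vehicle ctrl.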

[2] = NCI Yeast Anticancer Drug Screen. Data for the mec2-1 strain (AID 157); details: S. cerevisiae mec2-1 strain, at 50.0 µM, hits give high values
Procedure, shortened: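 Compounds were applied to mec2-1 yeast cells. Their growth was then compared with that of vehicle-treated cultures to give growth inhibition.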

[3] = NCI Yeast Anticancer Drug Screen. Data for the sgs1 mgt1 strain (AID 161);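 further: 0% = growth of cultures given vehicle only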; details: S. cerevisiae sgs1 mgt1 strain, at 50.0 µM, hits give high values
Procedure, shortened: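 Percent growth inhibition was derived by comparing compound-exposed mutant yeast with vehicle-exposed cultures. The strain carries alterations in DNA damage repair.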

[4] = NCI Yeast Anticancer Drug Screen. Data for the cln2 rad14 strain (AID 165);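 further: 0% = growth equal to vehicle treated cultures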; details: S. cerevisiae cln2 rad14 strain, at 50.0 µM, hits give high values
Procedure, shortened: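 Strain: cln2 rad14 yeast, altered in cell cycle control and DNA damage repair. Read-out: growth inhibition vs vehicle.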

[5] = NCI Yeast Anticancer Drug Screen. Data for the bub3 strain (AID 167); details: S. cerevisiae bub3 mutant strain, at 50.0 µM, hits give high values
Procedure, shortened: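 Yeast carrying a defined mutation is treated with each compound, and growth is compared with that of vehicle-exposed cells to give inhibition.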

[6] = NCI Yeast Anticancer Drug Screen. Data for the mlh1 rad18 strain (AID 175); details: S. cerevisiae mlh1 rad18 strain growth inhibition; at 50.0 µM; hits give high values
Procedure, shortened: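 A repair-deficient yeast strain is exposed to test compound, and growth is scored relative to vehicle-treated controls.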

Measured: growth inhibition

COC(=O)C1c2ccccc2CC(=O)N1NC(=O)c1ccccc1 (configuration not stated)
inactive: [1] -7.7% | [2] -2.95% | [3] -17.1% | [4] 4.5% | [5] 3.65% | [6] 16.6%

CCCOC(=O)c1ccc(Cl)c(Cl)c1
inactive: [1] 10.6% | [2] 7.85% | [3] 2.5% | [4] -58.2% | [5] -6.15% | [6] 5.9%

COC(=O)CC(=O)/C(=C/C(C/C=C(\C(=O)CC(=O)OC)C(=O)OC)OC)C(=O)OC (configuration not stated)
inactive: [1] 40.1% | [2] 22.8% | [3] 8.9% | [4] 18.8% | [5] 3.85% | [6] 32.3%

CC1OC(OC2C(Oc3cc(O)c4c(=O)cc(-c5ccc(O)cc5)oc4c3)OC(CO)C(O)C2O)C(O)C(O)C1O (configuration not stated)
inactive: [1] -6.15% | [2] 5.75% | [3] -14.2% | [4] -19.9% | [5] 6.35% | [6] -7.65%

Nc1c2ccccc2nc2ccc3c(=O)cc(-c4ccccc4)oc3c12
inactive: [1] 20.6% | [2] 18.9% | [3] -12.1% | [4] 22.1% | [5] 11.1% | [6] -73%

CCOc1c2c(nn(C)c1=O)Oc1ccccc1N2CCCN1CCOCC1
inactive: [1] -27.6% | [2] -0.25% | [3] -18.1% | [4] 2.3% | [5] 3.95% | [6] -4.6%

CCNCC(=O)Nc1ccccc1C(=O)OCC
inactive: [1] -2.7% | [2] 14% | [3] 0.2% | [4] -22.5% | [5] 8.6% | [6] 10.1%

C#CCOCn1cc(C)c(=O)[nH]c1=O
inactive: [1] 0.4% | [2] -0.1% | [3] 16.5% | [4] 10.4% | [5] 0.05% | [6] 12.4%

C=C1CN=C(Nc2ccc(Cl)cc2)S1
inactive: [1] -11.1% | [2] 18.1% | [3] -14.8% | [4] 17.2% | [5] 11.5% | [6] -13.7%

Brc1cccc(C2ON=C(c3ccccc3)N2C23CC4CC(CC(C4)C2)C3)c1 (configuration not stated)
inactive: [1] 2.2% | [2] -7.45% | [3] -1.75% | [4] -14.7% | [5] -7.55% | [6] -7.7%

NC(=O)Cc1csc(Br)n1
inactive: [1] 12.9% | [2] 0.8% | [3] -6.2% | [4] -32.2% | [5] 15.4% | [6] 7.9%

CN1C(=O)C(O)(c2c3c(c(C4(O)C(=O)N(C)c5ccccc54)c4c2OCO4)OCO3)c2ccccc21 (configuration not stated)
inactive: [1] 0.45% | [2] -0.6% | [3] -28.2% | [4] -7.35% | [5] -5.2% | [6] 8.95%

COc1cc2c(cc1O)C(=O)CCCC2
inactive: [1] -13.8% | [2] 0.75% | [3] -17.8% | [4] -2.25% | [5] 14.1% | [6] 1.2%

CCOC(=O)CCC(NC(=O)c1ccc(Nc2nc3ccccc3nc2-c2cccs2)cc1)C(=O)OCC (configuration not stated)
inactive: [1] 7.1% | [2] 4.3% | [3] 20.1% | [4] 14.8% | [5] 9.2% | [6] -34.7%

Cn1c(N)c(N=O)c(=O)n(C)c1=O
inactive: [1] -28.9% | [2] -18.8% | [3] -1.6% | [4] -12.8% | [5] -5.65% | [6] -9.9%

COC(=O)/C=C(\C(=O)OC)C1=C(N2CCCC2)CC(C)(C)CC1=O
inactive: [1] -7.8% | [2] -14.9% | [3] -14.1% | [4] -14.3% | [5] -14.3% | [6] -1.1%

O=c1[nH]c(-c2ccccc2)nc(-c2ccccc2)c1Cc1cc2c(cc1O)OCC2
inactive: [1] -0.1% | [2] -4.05% | [3] 20.7% | [4] 2.8% | [5] 0.7% | [6] -10.6%

O=[N+]([O-])c1cc(F)ccc1Sc1ccccc1
inactive: [1] 49.2% | [2] 23.4% | [3] 38.9% | [4] 39.8% | [5] 20.6% | [6] 40.6%

O=c1[nH]c(=S)[nH]n1C(=S)n1[nH]c(=S)[nH]c1=O
inactive: [1] 5.35% | [2] -2.65% | [3] 8.7% | [4] -7.8% | [5] 13.1% | [6] 9.6%

CC(=O)OCC1OC(n2nnc(CCl)c2CCl)C(OC(C)=O)C(OC(C)=O)C1OC(C)=O (configuration not stated)
inactive: [1] 38.5% | [2] 8.7% | [3] 0.5% | [4] -3.15% | [5] -0.25% | [6] 8.45%

CC(=O)c1sc(/N=C\c2c(O)c3ccccc3oc2=O)nc1C
inactive: [1] -53.5% | [2] -49.6% | [3] -40.2% | [4] -3.25% | [5] -36.2% | [6] -33.8%

O=C1CCCCC1CO (configuration not stated)
inactive: [1] -0.1% | [2] 1.5% | [3] -0.65% | [4] -5.5% | [5] 1.4% | [6] 2.3%

O=C1CCCNc2c(Br)cc(Br)cc21
inactive: [1] 49.2% | [2] 24.7% | [3] 14.2% | [4] 8.6% | [5] 46.5% | [6] 14.8%

CCC(C)NCC/C(=C\[Si](C)(C)C)c1ccccc1 (configuration not stated)
inactive: [1] 3.05% | [2] -11.8% | [3] -11.4% | [4] 11.7% | [5] -0.15% | [6] 8.5%

COc1cc2cnc3c4ccccc4ccc3c2cc1OC
inactive: [1] -48.5% | [2] -18.1% | [3] -1.7% | [4] 4.2% | [5] -2.85% | [6] -9.3%

Cc1cc(C)c(OCC(O)CO)c(C)c1 (configuration not stated)
inactive: [1] 2.45% | [2] -26.1% | [3] 14.7% | [4] -10.1% | [5] 5.9% | [6] -8.8%

CC(C)NC(=O)OCc1c(COC(=O)NC(C)C)c(S(C)(=O)=O)n2c1CCC2
inactive: [1] 3.65% | [2] -4.7% | [3] -15.3% | [4] 7.9% | [5] -1.3% | [6] 6.8%

[N-]=[N+]=NC1CC(n2ccc(N)nc2=O)OC1CO (configuration not stated)
inactive: [1] -3.9% | [2] 13.6% | [3] 0.8% | [4] -6.65% | [5] -8.95% | [6] 8.8%

O=C(O)C#Cc1ccccc1[N+](=O)[O-]
inactive: [1] 21.1% | [2] 25.1% | [3] 11.3% | [4] -15.4% | [5] 14.9% | [6] 9.35%

Cc1nc(Cl)nc2c1C(=O)Nc1ccccc1N2
inactive: [1] 27.2% | [2] 14.4% | [3] 0% | [4] 2.95% | [5] 28.1% | [6] 15.9%

Cc1nc2ccc(Cl)c(Cl)c2s1
inactive: [1] 2% | [2] -16.3% | [3] -3% | [4] -26% | [5] 6.65% | [6] -10.4%

ClCC1CCN(Cc2ccccc2)CC1
inactive: [1] -4.5% | [2] 13.9% | [3] 6.7% | [4] -17.4% | [5] -10.5% | [6] 6.9%

CC(N)CCC(=O)O (configuration not stated)
inactive: [1] -16.1% | [2] -27.4% | [3] -15.7% | [4] -27.2% | [5] -32.1% | [6] -31%

OCCN1CCN(C2=Nc3cccnc3Nc3cscc32)CC1
inactive: [1] -41.2% | [2] -1.15% | [3] -22.6% | [4] -9.75% | [5] -5.05% | [6] -8.75%

CCCCCCCCCCCCCCNC(=O)C(C)O (configuration not stated)
inactive: [1] 2% | [2] -23.8% | [3] -15.7% | [4] -35.2% | [5] 11.3% | [6] -2.2%

O=C(OC1COC(n2c(=O)oc3ccc(Cl)cc32)C(OC(=O)c2ccccc2)C1OC(=O)c1ccccc1)c1ccccc1 (configuration not stated)
inactive: [1] 8% | [2] 2.5% | [3] 6.8% | [4] -13.2% | [5] -1.1% | [6] 10.7%

ClCCCN1CCN(CCCCl)CC1
inactive: [4] 62.1% | [6] 7.75%
active: [1] 80.2% | [2] 70% | [3] 85% | [5] 80.5%

CC(O)CCNC(c1ccccc1)C(O)c1ccccc1 (configuration not stated)
inactive: [1] 3% | [2] -6.95% | [3] -2.85% | [4] -7.4% | [5] 14.6% | [6] -0.85%

CN(C)CC(O)CO (configuration not stated)
inactive: [1] 38.5% | [2] -4% | [3] -6.5% | [4] -45.1% | [5] 21.7% | [6] 22%

C/C=C/C=C/CC
inactive: [1] 8.75% | [2] -12.3% | [3] -5.4% | [4] 16.2% | [5] 16.9% | [6] -22.6%

C[N+](C)(C)CCC(=O)N1C/C(=C\c2ccccc2)C(=O)/C(=C/c2ccccc2)C1
inactive: [1] -35.6% | [2] -15.2% | [3] -34.1% | [4] 8.75% | [5] -15.7% | [6] -34.8%

Oc1ccc2ccc3[nH]cnc3c2c1
inactive: [1] -22.5% | [2] -25.4% | [3] -9% | [4] 2.1% | [5] -8.9% | [6] 0.15%
